# Source: PubChem
# LYPLA1 inh: LYPLA1 inhibitors, primary screen, counter-screen for PME1 inhibitor project, biochemical, fluorescence polarization, FP-Rh probe ABPP | inhibition, % at 5.9 µM | actives 0.16% (n = 320,000) | AID 2174, 2009 | recombinant LYPLA1;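 active = inhibition above the mean of all tested compounds plus 3 SD, set per campaign, cut at about 14% in these data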;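 also: inhibitors block serine hydrolase probe labeling of LYPLA1 so polarization falls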
# GSTO1 inh: inhibitors of recombinant GSTO1, primary screen, counter-screen for RBBP9 inhibitor project, biochemical, fluorescence polarization. Glutathione S-transferase omega-1 (Homo sapiens), P78417. actives 1.1% (n = 300,000). inhibition, % at 5.96 µM. AID 1974, 2009. activity-based probe fluorescence polarization;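 active = inhibition above the campaign mean inhibition plus 3 SD, cut at about 35% in these data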
# Fam108B counter: mouse Fam108B serine hydrolase inhibitors, primary screen, counter-screen for RBBP9 inhibitor project, biochemical, fluorescence polarization. AID 1947, 2009. recombinant Fam108B, FP-Rh probe fluorescence polarization. actives 0.33% (n = 300,000). inhibition, % at 9.51 µM;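 active = inhibition above the screen mean inhibition plus 3 SD, computed separately per campaign, cut at about 18% in these data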;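 also: inhibitors lower polarization as less probe binds the enzyme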
# PAD4 inh: human PAD4 inhibitors, primary screen, biochemical, fluorescence polarization, 1536-well format | inhibition, % at 6.36 µM | AID 485272, 2010 | actives 0.41% (n = 330,000) | Protein-arginine deiminase type-4 (Homo sapiens), Q9UM07 | recombinant PAD4, RCA probe fluorescence polarization;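 active = percent inhibition above a cutoff equal to the mean of all tested compounds plus 3 SD, cut at about 15% in these data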
# PME-1 primary: PME-1 inhibitors via competitive probe labeling, primary screen, biochemical, fluorescence polarization, FP-Rh probe, HTS. Protein phosphatase methylesterase 1 (Homo sapiens), Q9Y570. inhibition, % at 5.9 µM. recombinant PME-1. actives 0.53% (n = 320,000). AID 2130, 2009;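 active = inhibition above the campaign mean of all compounds plus 3 SD, cut at about 26% in these data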;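 also: competitive labeling of PME-1 active site by serine hydrolase directed probe; inhibitors block probe labeling so polarization falls and inhibition rises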
# Target sequence (Q9Y570 whole entry, looked up): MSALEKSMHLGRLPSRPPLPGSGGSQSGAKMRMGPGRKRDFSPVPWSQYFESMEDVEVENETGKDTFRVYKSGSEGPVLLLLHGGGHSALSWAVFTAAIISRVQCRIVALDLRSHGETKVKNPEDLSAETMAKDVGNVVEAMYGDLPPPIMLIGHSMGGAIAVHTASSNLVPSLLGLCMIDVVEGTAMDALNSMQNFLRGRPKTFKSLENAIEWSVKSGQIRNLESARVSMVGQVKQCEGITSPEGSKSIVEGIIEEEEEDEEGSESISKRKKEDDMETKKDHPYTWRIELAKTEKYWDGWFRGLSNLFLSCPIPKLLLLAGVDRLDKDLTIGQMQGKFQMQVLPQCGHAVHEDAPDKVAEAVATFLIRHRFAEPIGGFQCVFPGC
# LYPLA2 inh: LYPLA2 inhibitors, primary screen, counter-screen for PME1 inhibitor project, biochemical, fluorescence polarization, FP-Rh probe ABPP; Acyl-protein thioesterase 2 (Homo sapiens), O95372; recombinant LYPLA2; inhibition, % at 5.9 µM; actives 0.38% (n = 320,000); AID 2177, 2009;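 active = inhibition above the screen-wide mean plus 3 SD, limit set per campaign, cut at about 26% in these data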
# Target sequence (O95372 whole entry, looked up): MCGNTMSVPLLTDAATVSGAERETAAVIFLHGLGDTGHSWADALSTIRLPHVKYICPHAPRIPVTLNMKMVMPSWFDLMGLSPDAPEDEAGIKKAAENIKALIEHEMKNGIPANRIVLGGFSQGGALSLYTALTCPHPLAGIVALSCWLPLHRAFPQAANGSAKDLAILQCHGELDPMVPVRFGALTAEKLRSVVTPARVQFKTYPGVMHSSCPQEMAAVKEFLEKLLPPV
# GSTO1 inh conf: GSTO1 inhibitor hit confirmation, counter-screen for RBBP9 inhibitor project, biochemical, fluorescence polarization, triplicate; shares compounds with GSTO1 inh; recombinant GSTO1, probe fluorescence polarization; inhibition, % at 5.96 µM; AID 2176, 2009; actives 54% (n = 2,400);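 active = inhibition above the primary screen's cutoff, its mean inhibition plus 3 SD, cut at about 35% in these data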;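 also: loss of polarization as inhibitors block binding of rhodamine sulfonate ester activity probe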
# GSTO1 recomb ABPP: inhibitors of purified human GSTO1, late-stage follow-up, biochemical, gel ABPP, SE-Rh probe, percent inhibition; shares compounds with GSTO1 inh; inhibition, % at 1 µM; recombinant GSTO1, gel ABPP SE-Rh probe fluorescence; actives 30% (n = 130); AID 463110, 2010;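 active = inhibition of the enzyme GSTO1 above about 75%, limit read from the data; inactive = inhibition below that limit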
# A number is an active result; . = inactive; / = no result shown. Most compounds without a hit are left out; they make up all but 1.8% or so of the library.
SMILES,LYPLA1 inh,GSTO1 inh,Fam108B counter,PAD4 inh,PME-1 primary,LYPLA2 inh,GSTO1 inh conf,others
O=C(CCl)NC1(C(F)(F)F)C(=O)Nc2c1c(=O)[nH]c(=O)n2-c1ccccc1 (stereo unspecified),.,67,.,.,.,.,71,
CCOC(=O)C/C(N)=N/NC(=O)c1ccc(Cl)cc1Cl,.,62,.,.,.,.,.,
CC1CCN(C(=O)Nc2ccc3nsnc3c2)CC1,.,.,.,.,.,.,/,
C[C@@]12C(=O)N(Cc3ccc(F)cc3)CC(=O)N1[C@H]1c3cc(Cl)ccc3OC[C@@H]1[C@@H]2c1ccccc1,/,/,/,.,/,/,/,
Cc1ccccc1N(Cc1cc(=O)[nH]c2ccccc12)C(=O)C(C)C,.,.,.,.,.,.,/,
Cc1nc2cc(NS(=O)(=O)c3cccc4cccnc34)ccc2s1,.,.,.,.,.,.,/,
CCOC(=O)N1CCN(c2ccc(C(F)(F)F)cn2)CC1,.,.,.,.,.,.,/,
CC1=NN(c2ccc(C(F)(F)F)cn2)C(=O)C1,.,44,.,.,.,.,.,
COc1ccc2[nH]cc(C(=O)CCl)c2c1,.,83,.,.,.,.,100,
CCCCN(C(=O)CCSc1ccc(F)cc1)c1c(N)n(Cc2ccccc2)c(=O)[nH]c1=O,.,.,.,.,.,.,/,
Cc1ccc(NC(=O)COC(=O)CCc2ccc(S(=O)(=O)N3CCOCC3)cc2)cc1F,.,39.7,.,.,.,.,.,
COc1ccccc1N(C(=O)CCl)c1cn(C(C)=O)c2ccccc12,.,70.6,.,.,.,.,79.1,GSTO1 recomb ABPP=.
O=C(Nc1ccc(S(=O)(=O)N2CCCC2)cc1)c1cc(F)c(F)cc1Cl,.,.,.,.,.,.,/,
O=S(=O)(c1ccc(OCC2CO2)cc1)c1ccc(OCC2CO2)cc1 (stereo unspecified),.,92,.,.,.,.,90,GSTO1 recomb ABPP=.
CC(C)(c1ccccc1)c1ccc(OCC2CO2)cc1 (stereo unspecified),.,94,.,.,.,.,91,GSTO1 recomb ABPP=.
Cc1cc(C)nc(SCC(=O)Nc2ccc(Br)cn2)n1,.,.,.,.,.,.,/,
Cc1sc(NC(=O)CCl)c(C(=O)c2ccccc2)c1C,.,74.3,.,.,.,.,97.1,
CCCN(C(=O)Cn1ncc2c([nH]c3ccccc32)c1=O)c1ccccc1C,.,.,.,.,.,.,/,
CN(C(=O)c1ccc(NC(=O)Cc2ccc(NC(=O)C3CCN(C(=O)C4CCCCC4)CC3)cc2)cc1)C1CC1,.,/,/,.,.,.,/,
O=C(CCl)N(Cc1ccccc1)c1ccccc1,.,92.6,.,.,.,.,95.6,GSTO1 recomb ABPP=.
CC(=O)Nc1ccc(Sc2ccccc2C(=O)O)cc1,.,.,.,.,.,.,/,
CC(C)(C)NC(=O)CN1CCCN(C(=O)c2cccc(S(=O)(=O)N3CCc4ccccc43)c2)CC1,.,/,/,.,.,.,/,
O=C1CCN(Cc2ccccc2)CCN1[C@H](COc1ccccc1)c1ccccc1,.,83.5,.,.,.,.,.,
c1ccc(-c2ccc(C3=Nn4c(Cn5nnc6ccccc65)nnc4SC3)cc2)cc1,.,56.3,.,.,.,.,.,
O=C(O)C1Nc2c(Cl)cc(Cl)c(Cl)c2C2C=CCC12 (stereo unspecified),.,.,.,.,.,.,/,
SMILES,LYPLA1 inh,GSTO1 inh,Fam108B counter,PAD4 inh,PME-1 primary,LYPLA2 inh,GSTO1 inh conf,others
O=C(O)CC/C(=N/NC(=O)CNC(=O)Cc1ccccc1)c1ccccc1,.,.,.,.,.,.,/,
CN(CCCC(=O)NCc1ccc2c(c1)OCO2)S(=O)(=O)c1ccc([N+](=O)[O-])cc1,.,.,.,.,.,.,/,
Cc1cc(NN)nc(NS(=O)(=O)c2ccc(Cl)cc2)n1,.,.,.,.,.,.,/,
COc1cccc(CNCCO)c1OCc1ccc(Cl)cc1,.,.,.,.,.,.,/,
COCCn1c(=O)[nH]c(=O)c2c1nc(-c1ccc(-c3ccc(Cl)cc3[N+](=O)[O-])o1)n2Cc1ccccc1,.,60,.,.,.,.,.,
COc1cc([N+](=O)[O-])ccc1N,.,.,.,.,.,.,/,
O=C(/C=C/CCc1ccc2c(c1)OCO2)N1CCCCC1,/,/,/,.,/,/,/,
Cc1nc(C)c(-c2csc(N)n2)s1,.,39,.,.,.,.,.,
CCCCCCCN(C(=O)CCl)c1ccccc1C,.,100.8,.,.,.,.,95.8,GSTO1 recomb ABPP=.
O=C(c1cc2ccccc2oc1=O)N(c1ccccc1)C1C=CS(=O)(=O)C1 (stereo unspecified),.,.,.,.,.,.,/,
O=[N+]([O-])c1cc(Cl)c2cccnc2c1O,.,.,.,.,.,.,/,
CCOC(=O)C(Cc1ccc(O)cc1)NC(=O)CCc1c[nH]c2ccccc12 (stereo unspecified),.,38,.,.,.,.,.,
Cc1cc(C(=O)O)ccc1N/C=C1\CCCC(C)C1=O (stereo unspecified),.,.,.,.,.,.,/,
Cc1cc(Cl)ccc1NC(=O)CN1C(=O)NC2(CCCc3ccccc32)C1=O (stereo unspecified),.,.,.,.,.,.,/,
CC1=C(C(=O)OCc2ccccc2)C(c2ccccc2OS(=O)(=O)c2ccccc2[N+](=O)[O-])NC(=O)N1CCCC(=O)O (stereo unspecified),.,58,.,.,.,.,63,
CS(=O)(=O)/C(C#N)=C\c1cnc(S(=O)(=O)c2ccccc2)s1,.,.,.,.,.,.,/,
N#CC(C(=O)O)=C1CCCC1,.,.,.,.,.,.,/,
Cc1cc(C)cc(-n2c(C)cc(C(=O)CSc3nnnn3C)c2C)c1,.,48.6,.,.,.,.,43.1,
CC(=O)Nc1ccc(NC(=O)C(C)OC(=O)CCSc2ccccc2Cl)cc1 (stereo unspecified),/,/,/,.,/,/,/,
O=C(CCl)N(Cc1cc(=O)[nH]c2ccccc12)c1ccccc1,.,84.5,.,.,.,.,91.5,GSTO1 recomb ABPP=.
C=CCC1(CC=C)CCCN1C(=O)c1cc(COc2ccccc2SC)on1,.,.,.,.,.,.,/,
CCOC(=O)c1nc(N/N=C/c2ccccc2)sc1Br,.,51,.,.,.,.,.,
Cc1cc(C)c(CN2CCN(C(=O)Cn3cnc4c(NCc5ccccc5)ncnc43)CC2)c(C)c1,/,/,/,.,/,/,/,
